DT40 TDP1 CPT = DT40-hTDP1 cell growth loss with CPT | chicken DT40 Tdp1-/-;hTDP1 cells + 20 nM CPT, ATP luminescence, 48 h | Potency, µM (titrated, usually from 46.2 µM), without a hit: top-dose activity change, negative = growth inhibition, hits mostly inhibitors | 420,000 compounds, 12% hits | AID 686979; note: nearly all actives have a fitted effect of over 55% in size
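Chicken DT40 Tdp1-/- cells stably complemented with human TDP1 were seeded at 400 cells/well in medium containing 20 nM camptothecin, exposed to pin-transferred compounds, and grown at 37 °C for at least 48 hr. Viability was read as ATP luminescence.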
HT1080 IDH1KD tx = HT-1080 IDH1 knockdown cell toxicity (counter line); AID 686971; Potency, µM (top dose mostly 46.1 µM), without a hit: at the top dose activity, negative = toxicity, most hits filed as cytotoxic; 360,000 compounds, 2% hits; HT-1080 IDH1 knockdown viability, ATP luminescence, 48 h;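 note: 0% = DMSO wells and -100% = cell-free medium wells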
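IDH1KD HT-1080 cells, 750/well, RPMI + 5% FBS; compound pinned after 2 h settling; 48 h, 37 °C; CellTiter-Glo luminescence; % activity normalised to DMSO and no-cell wells; curves fitted, classed by r2 and efficacy.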
KB-V1 cytotox = KB-V1 MDR subline cytotoxicity. KB-V1 MDR cells viability, CellTiter-Glo, 72 h. Potency, µM (highest dose often 46.1 µM), hits mostly cytotoxic. 400,000 compounds, 3.4% hits. AID 1347076; note: nearly all actives have a fitted effect of over 60% in size
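Following 72 h at 37 degrees C with compound, KB-V1 cell viability was read by CellTiter-Glo luminescence, medium being phenol-red-free DMEM plus 10% FBS; concentration-response parameters came from normalized, curve-fitted qHTS data.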
KB-3-1 cytotox = kills parental KB-3-1 adenocarcinoma cells | KB-3-1 viability, CellTiter-Glo ATP luminescence, 72 h | 400,000 compounds, 1.4% hits | Potency, µM (series often up to 46.1 µM), actives largely listed as cytotoxic; note: nearly all actives have a fitted effect of over 60% in size
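Multi-concentration cytotoxicity screen in KB-3-1 cells grown in DMEM lacking phenol red with 10% FBS. After 72 h at 37 °C with compound, ATP-dependent luminescence was recorded.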
DT40 TDP1 no CPT = qHTS for Inhibitors of human tyrosyl-DNA phosphodiesterase 1 (TDP1): qHTS in cells in absence of CPT; 420,000 compounds, 15% hits; DT40 Tdp1-/- hTDP1 cells, no CPT, ATP luminescence, 48 h; Potency, µM (top dose mostly 46.2 µM), inactives show top-dose activity change, negative = growth inhibition, most hits filed as inhibitors; AID 686978, 2013; note: nearly all actives have a fitted effect of over 55% in size
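No-CPT arm: Tdp1-/-;hTDP1 DT40 cells (400/well) plus compounds, incubated ≥48 hr at 37 °C. Readout CellTiter-Glo luminescence.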
HT1080NT lethal = kills 2HG-producing HT-1080-NT fibrosarcoma cells. HT-1080-NT fibrosarcoma viability, CellTiter-Glo ATP luminescence, 48 h. Potency, µM (titrated, usually from 46.1 µM), inactives show at the top dose activity, negative = less viability, usual class: cytotoxic. 360,000 compounds, 1.6% hits;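 note: NT is the 2HG producing partner of a matched IDH1 knockdown line; 0% = DMSO-treated cells and -100% = media-only wells without cells; nearly all actives have a fitted effect of over 55% in size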
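HT-1080-NT fibrosarcoma cells (2HG-overproducing), 750 cells/well in RPMI with 5% FBS, dosed after 2 h and incubated 48 h at 37C. CellTiter-Glo luminescence normalized to DMSO and no-cell wells; concentration-response curves fitted and classed.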
* hit, by the source's call; i = inactive; ? = inconclusive; . = no result shown; [ ] = another dose, or the depositor's remark. This is a sample that favours compounds with a hit; in the whole collection about 19% have one here. Calls come from the whole dose curve; as a rule, active = well fitted curve in the direction sought with a large enough effect; inconclusive = small, poorly fitted or top-dose-only effect, or another doubt; inactive = no such curve, though single readings can be large; an effect the other way counts as inactive or inconclusive. Unless noted, % is set by controls: 0 for no effect and ±100 for the full control effect; potency is the fitted concentration of half-maximal effect.

SMILES	DT40 TDP1 CPT	HT1080 IDH1KD tx	KB-V1 cytotox	KB-3-1 cytotox	DT40 TDP1 no CPT	HT1080NT lethal
O=[N+]([O-])c1ccc(CN2CCC(Cc3ccccc3)CC2)cc1	?	-9%	i	i	?	-2%
Cc1ccc(S(=O)(=O)c2nc(-c3ccc(Cl)cc3)oc2N2CCCCCC2)cc1	?	.	i	i	?	.
CCN1CCN(C(=O)C2CCCN(S(=O)(=O)c3cccc4nsnc34)C2)CC1 (stereo not given)	4%	-7%	i	i	18%	-6%
COc1ccc(NC(=O)C2CCCN(S(=O)(=O)c3cccs3)C2)cc1OC (stereo not given)	?	0%	i	i	?	-4%
CNC(=O)c1ccccc1NC(=O)c1cccc(S(=O)(=O)N2CCCCC2)c1	13%	20%	i	i	-8%	17%
CCOc1cc(CNc2ncn[nH]2)ccc1OCC(=O)NC(C)(C)C	21%	9%	i	i	-1%	8%
O=C(c1cccc(S(=O)(=O)N2CCCC2)c1)N1CCN(c2ncccn2)CC1	21%	2%	i	i	-27%	4%
c1ccc(CSc2ncccn2)cc1	-3%	19%	i	i	-24%	1%
Cn1c(=O)oc2cc(S(=O)(=O)N3CCCC(C(=O)Nc4nccs4)C3)ccc21 (stereo not given)	?	-7%	i	i	21µM*	2%
O=C(Nc1ccncc1)c1sc2ccccc2c1Cl	?	0%	8.2µM*	i	18µM*	12%
N/C(CSc1ccc(Cl)cc1)=N\S(=O)(=O)c1ccc(Cl)cc1	-5%	-17%	i	i	-19%	-18%
COc1ccc(C(O)c2nc(-c3ccccc3C)cs2)cc1 (stereo not given)	?	15%	i	i	?	-1%
O=C(NCc1ccco1)c1ccc(Cn2c(SCc3ccccc3F)nc3cccnc32)cc1	?	.	.	.	23µM*	.
COc1cccc(C2C=C(c3ccc(OC)cc3OC)Nc3nnnn32)c1 (stereo not given)	?	-13%	23µM*	?	16µM*	-22%
CCn1c(COc2cccc(OC)c2)nnc1SCC(=O)Nc1cccc(OC)c1	-13%	-28%	i	i	-12%	-1%
CC(C)c1cc(-c2cc(C(=O)NCc3ccccc3)on2)nc(NCC2CC2)n1	?	-13%	i	i	?	-4%
CC1CC(C)CN(S(=O)(=O)c2ccc(C(=O)Nc3sccc3C(N)=O)cc2)C1 (stereo not given)	18µM*	?	?	i	21µM*	-25%
O=C(Cc1ccccc1F)Nc1cc(S(=O)(=O)N2CCOCC2)ccc1N1CCOCC1	-17%	-5%	i	i	11%	3%[9.24 µM]
CCc1ccc(-c2csc3[n+]2CCN3C(C)=O)cc1	?	-4%	i	i	26µM*	0%
CS(=O)(=O)c1ncc(CO)n1Cc1ccccc1	15%	13%	i	i	11%	10%
CC1(C)N=C(N)N=C(N)N1c1ccc(CCCCc2ccccc2)cc1	0.65µM*	0.73µM*	i	?	0.37µM*	?
Cc1cc(NC(=O)CSc2nnc(CNc3ccc(F)cc3)n2C2CCCCC2)no1	10µM*	?	?	i	?	-3%
CN(c1ccccc1)S(=O)(=O)c1ccc(Cl)c(C(=O)NCc2ccccc2CN2CCCC2)c1	?	-7%	i	i	23µM*	-9%
COc1ccccc1S(=O)(=O)N(C)C[C@@H]1Oc2ncc(-c3ccc(C)cc3)cc2C(=O)N([C@H](C)CO)C[C@@H]1C	?	-12%	i	i	16µM*	-6%
CCN(c1cccc(C)c1)S(=O)(=O)c1ccc2c3c(cccc13)C(=O)N2	?	?	?	i	11µM*	-20%

Screens deposited in PubChem by National Center for Advancing Translational Sciences (NCATS).
